Experimental findings from PubChem BioAssay (Tox21) are described below.

Molecules are shown by their SMILES. Records with an inconclusive call do not appear. More than one record can exist for a structure, and the calls need not agree. Activity calls are given as the source filed them. Unless noted, the call rests on the fitted dose curve; in most records, active means well fitted curve in the direction sought with a large enough effect in the repeat runs; inconclusive means weak or mixed curves; inactive means no such curve, though single readings can be large; an effect the other way counts as inactive or inconclusive.

The nature of assay [1]: qHTS assay to identify small molecule agonists of the vitamin D receptor (VDR) signaling pathway - cell viability counter screen (AID 743224). Further: series mostly up to about 63 µM; nearly all actives have a fitted effect of over 50% in size. The method, boiled down: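 Cells: VDR-bla, 2,000/well, settled 4 h. Treatment: compounds in DMSO, 16 h, 37C/5% CO2. Readout: CellTiter-Glo luminescence after 30 min RT.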
Assay [2] can be described thus: qHTS assay to identify small molecule antagonists of the vitamin D receptor (VDR) signaling pathway - cell viability counter screen (AID 743225). Further: nearly all actives have a fitted effect of over 50% in size. The method, boiled down: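 Compounds were pinned onto VDR-bla HEK 293T cells together with 1-alpha,25-dihydroxyvitamin D3 at 3 nM final. After 16 h at 37C and 5% CO2 plus the reporter readout, cell viability was measured by CellTiter-Glo luminescence (30 min, room temperature).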

A short description of assay [3]: qHTS assay to identify small molecule agonists of the NFkB signaling pathway (AID 1159509; active means well fitted curve in the direction sought with a large enough effect in the signal ratio in the repeat runs, not every such curve was filed as active; the % refers to the signal ratio; further: series mostly up to about 61 µM). The method, boiled down:
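Readout: FRET fluorescence, 405 nm excitation, 460/530 nm emission; beta-lactamase expression disrupts FRET. Cells: ME-180 stably carrying NF-kB-driven bla reporter. Compound exposure 5 hr, 37 C, 5% CO2.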

Assay [4] in a line: qHTS assay to identify small molecule agonists of the NFkB signaling pathway - cell viability counter screen (AID 1159515; calls by dose curve; further: series mostly up to about 61 µM; nearly all actives have a fitted effect of over 55% in size). The method, boiled down: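 Cells are seeded (2,000 NFkB-bla ME-180 per well), rested overnight, and dosed with DMSO-dissolved compounds for 5 hr at 37 C. Viability is then read by CellTiter-Glo luminescence after 30 min at room temperature.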
A short description of assay [5]: qHTS assay to identify small molecule agonists of the endoplasmic reticulum stress response signaling pathway (AID 1159516; active means well fitted activation curve with a large enough effect in the signal ratio in the repeat runs, not every such curve was filed as active; the % refers to the signal ratio; further: potency means the concentration at half of the fitted maximal effect). The method, boiled down: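 Cells are seeded at 1,500 per well and incubated overnight. Compounds in DMSO are added for 5 hr at 37 C, then beta-lactamase FRET substrate for 2 hr at room temperature, and fluorescence at 460 and 530 nm is measured.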

The nature of assay [6]: qHTS assay to identify small molecule agonists of the endoplasmic reticulum stress response signaling pathway - cell viability counter screen (AID 1159517; calls by dose curve;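 further: HeLa cells carrying an ER stress response element beta-lactamase reporter; series mostly up to about 61 µM; nearly all actives have a fitted effect of over 50% in size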). The method, boiled down:
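Cytotoxicity of test compounds toward ESRE-bla HeLa cells was assessed after 5 hr exposure. The luminescent CellTiter-Glo signal was measured 30 min after reagent addition.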

Assay [7] can be described thus: qHTS assay to identify small molecule antagonists of the retinoid-related orphan receptor gamma (ROR-gamma) signaling pathway - cell viability counter screen (AID 1159520). Further: nearly all actives have a fitted effect of over 50% in size. The method, boiled down: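 Tet-on ROR gamma CHO cells (1,000/well) were plated 4 hr, given compounds in DMSO for 2 hr at 37 C, then induced with 1 uM final doxycycline for 16 hr. Viability was read as ATP by CellTiter-Glo luminescence after 30 min.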

The target in assay [8] is Nuclear receptor ROR-gamma (Homo sapiens) (UniProt P51449). The experiment in a line: qHTS assay to identify small molecule antagonists of the retinoid-related orphan receptor gamma (ROR-gamma) signaling pathway (AID 1159521; further: nearly all actives have a fitted effect of over 50% in size; further: potency means the concentration at half of the fitted maximal effect). The method, boiled down: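 Test compounds were applied to Tet-on RORγ CHO cells 2 h ahead of doxycycline hyclate (1 uM final). Luciferase reporter activity was quantified by luminescence after 16 h at 37 C and 5% CO2.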

Assay [9] can be described thus: qHTS assay to identify small molecule agonists of the AP-1 signaling pathway - cell viability counter screen (AID 1159525; calls by dose curve; further: nearly all actives have a fitted effect of over 55% in size). The method, boiled down:
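Each titration point was normalised to DMSO and tetra n-octyl ammonium bromide controls. The read was Cell Titer Glo luminescence after 30 min at RT, following 5 h compound exposure of ME-180 AP-1-bla cells at 37 °C.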

Assay [10] is described as follows: qHTS assay to identify small molecule agonists of the AP-1 signaling pathway (AID 1159526; calls by dose curve).
For assay [11], the target named is Retinoic acid receptor RXR-alpha (Homo sapiens) (UniProt P19793). The experiment in a line: qHTS assay to identify small molecule agonists of the RXR signaling pathway (AID 1159527; calls by dose curve; further: nearly all actives have a fitted effect of over 35% in size; further: potency means the concentration at half of the fitted maximal effect). The method, boiled down:
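Using 9-cis retinoic acid as the reference agonist, chemicals were tested in HEK 293T cells […] for 16 hr; substrate loading lasted 2 hr at room temperature.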

Assay [12] is described as follows: qHTS assay to identify small molecule agonists of the RXR signaling pathway - cell viability counter screen (AID 1159529). The method, boiled down: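 Compounds dissolved in DMSO were pinned onto HEK 293T cells carrying a beta-lactamase reporter under RXR-alpha control and incubated 16 hr. Cytotoxicity was then quantified by CellTiter-Glo luminescence.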
A short description of assay [13]: qHTS assay to identify small molecule antagonists of the retinoid acid receptor (RAR) signaling pathway - cell viability counter screen (AID 1159551). Further: nearly all actives have a fitted effect of over 35% in size. The method, boiled down: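 Cells (C3RL4) are plated, incubated overnight, dosed with compound in DMSO, then given retinol at 1 uM final. After 6 h at 37 C, CellTiter-Glo is added and luminescence read following 30 min at room temperature.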

Assay [14] can be described thus: qHTS assay to identify small molecule antagonists of the retinoic acid receptor (RAR) signaling pathway (AID 1159552; further: nearly all actives have a fitted effect of over 50% in size; further: potency means the concentration at half of the fitted maximal effect). The method, boiled down: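 Test chemicals and DMSO controls were pin-transferred onto C3RL4 cells a day after seeding; retinol (1 uM final) followed at once. Luminescent reporter output was quantified after 6 hr of co-incubation and 30 min with detection reagent.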

Assay [15] is described as follows: qHTS assay to identify small molecule agonists of the retinoic acid receptor (RAR) signaling pathway (AID 1159553). The method, boiled down: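 Seed C3RL4 reporter cells at 1,000 per well and incubate overnight at 37 C. Add compounds in DMSO, incubate 6 hr. Add luciferase reagent, wait 30 min at room temperature, read luminescence.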
A short description of assay [16]: qHTS assay to identify small molecule agonists of the estrogen related receptor (ERR) signaling pathway (AID 1224820). The method, boiled down:
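Luminescence readout (One-Glo, 30 min RT) from NTP-supplied ERR cell line exposed to compounds for 18 h at 37 C. Cells seeded 2,000 per well and pre-incubated 6 h before pin-tool compound transfer.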

Assay [17] is described as follows: qHTS assay to identify small molecule antagonists of the estrogen related receptor signaling pathway with the pleiotropic PPARgamma coactivator (PGC) cell viability counter screen (AID 1224822;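 further: series mostly up to about 46 µM; viability read after 17.5 h compound exposure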). The method, boiled down: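 Multiplexed viability counter screen run in PGC/ERR cells treated with compounds for 17.5 h at 37 C; live-cell protease signal measured by CellTiter-Fluor fluorescence.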

Retinoic acid receptor RXR-alpha (Homo sapiens), sequence (P19793 whole entry, looked up): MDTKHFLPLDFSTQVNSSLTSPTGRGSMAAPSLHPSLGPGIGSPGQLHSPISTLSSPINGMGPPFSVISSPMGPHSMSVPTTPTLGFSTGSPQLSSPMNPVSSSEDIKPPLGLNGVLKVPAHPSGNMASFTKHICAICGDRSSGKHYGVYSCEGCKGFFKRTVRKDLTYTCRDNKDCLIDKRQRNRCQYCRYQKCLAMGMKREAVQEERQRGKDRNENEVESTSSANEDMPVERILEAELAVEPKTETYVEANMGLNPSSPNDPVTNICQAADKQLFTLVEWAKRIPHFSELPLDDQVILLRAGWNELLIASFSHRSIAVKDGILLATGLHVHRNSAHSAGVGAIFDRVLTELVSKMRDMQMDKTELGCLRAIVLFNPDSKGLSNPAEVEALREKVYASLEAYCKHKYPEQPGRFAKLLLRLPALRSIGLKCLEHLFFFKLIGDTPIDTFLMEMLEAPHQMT

Consider `Cc1ncc[nH]1`, for which the Potency result in assay [1], in assay [2], in assay [4], in [5], in assay [6] and in assay [7] was “inactive” each time. The Potency result in [8], in assay [9], in [11], in assay [12], in assay [13] and in assay [14] was “inactive” throughout. The Potency entry in assay [15] is “inactive”. Moreover, the molecule was classed as inactive in assay [3] and in [10].
Consider `Nc1ccc(Cl)cc1Cl`, for which the Potency result in assay [1], in [2], in [4], in [5], in [6] and in assay [7] was “inactive” in each case. The Potency entry in [8], in assay [9], in assay [11], in assay [12], in assay [13] and in [14] was “inactive” throughout. Further, the Potency result in [15] was “inactive”. Further, the result in assay [3] and in [10] was inactive.
Take `Cc1ccc2c(n1)Oc1ccc(C(C)C(=O)OCC(=O)N(C)C)cc1C2` (configuration not stated): the Potency entry in assay [1], in [2], in assay [4], in assay [5], in [6] and in assay [7] was “inactive” each time. Besides, the Potency entry in assay [8], in assay [9], in assay [11], in [12], in assay [13] and in [14] was “inactive” throughout. Moreover, the molecule was called inactive in assay [3] and in [10].
For `c1ccc2c(c1)c1cccc3ccc4cccc2c4c31`, the Potency result in [1], in assay [2], in assay [4], in assay [6], in assay [7] and in assay [8] was “inactive” in each case. The Potency entry in assay [9], in [12] and in assay [13] was “inactive” each time. Moreover, the molecule was classed as inactive in assay [3] and in [10]. Moreover, the Potency is 48.6 µM (active) in assay [5]; 43.4 µM (active) and inactive in assay [11].
Take `Cn1cnc([N+](=O)[O-])c1Sc1ncnc2nc[nH]c12`: the Potency result in assay [2], in assay [4], in assay [5], in [6], in assay [7] and in assay [9] was “inactive” in each case. The Potency result in [11], in [12], in [13], in assay [15] and in [17] was “inactive” in each case. The result in assay [3], in [10] and in assay [16] was inactive. Further, the Potency in assay [8] is 30.5 µM (active) and inactive; in [14], 48.3 µM (active) and inactive.
On to `CCCCCCCCCC(=O)OC`, for which the Potency result in assay [1], in assay [2], in assay [4], in assay [5], in assay [6] and in assay [7] was “inactive” throughout. Also, the Potency entry in assay [8], in [9], in [11], in [12], in assay [13] and in assay [14] was “inactive” in each case. The Potency entry in assay [15] was “inactive”. Further, the molecule was classed as inactive in assay [3] and in assay [10].
`CC(=O)c1ccccn1`: the Potency result in assay [1], in assay [2], in assay [4], in assay [5], in [6] and in assay [7] was “inactive” each time. The Potency entry in assay [8], in assay [9], in assay [11], in assay [12], in [13] and in [14] was “inactive” each time. In addition, the Potency result in [15] was “inactive”. Further, the outcome in [3] and in [10] was inactive.
With `CCC(C)c1ccccc1O` (configuration not stated), the Potency entry in assay [1], in assay [2], in assay [4], in assay [5], in [6] and in [7] was “inactive” each time. For the same molecule, the Potency result in assay [8], in assay [9], in [11], in assay [12], in [13] and in assay [14] was “inactive” in each case. In addition, the result in [3] and in assay [10] was inactive.
